Source: PubChem (The Scripps Research Institute Molecular Screening Center)
DAX1 inh-1: inhibitors of DAX1 repression of SF-1 activated StAR promoter; AID 652010; inhibition, % at 6.8 µM; HEK293T StAR-luciferase reporter, SF-1/DAX-1 repression relief; hit rate 1.1% among 370,000;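 active means inhibition above the mean over all tested compounds plus 3 SD, cut at about 3.6% in these data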;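 further: 0% = DAX-1 cells with DMSO and 100% = cells lacking DAX-1 with DMSO; higher inhibition means more luminescence from relief of DAX-1 repression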
ssDAF12 agonist: activators of S. stercoralis DAF-12 nuclear receptor | HEK293 ssDAF-12/GRIP1 lit1-tk-luc reporter, luminescence; % of 3 µM dafachronic acid response | activation, % at 6.8 µM | hit rate 1% among 370,000 | AID 652126;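 active means activation above the mean over all tested compounds plus 3 SD, cut at about 0.9% in these data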;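 further: 0% = DMSO-only wells and 100% = 3 µM delta7-dafachronic acid wells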
hgDAF-12 ag: activates the H. glycines DAF-12 receptor ligand-binding domain; HEK293 GAL4-hgDAF12 UAS-luciferase reporter, agonist luminescence; normalized to butyrate control; activation, % at 6.8 µM; hit rate 1.8% among 370,000;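 active means activation above a cutoff set at the mean of all screened compounds plus 3 SD, cut at about 10% in these data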;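 further: 0% = DMSO wells and 100% = sodium butyrate wells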
DAX1 inh-2: inhibits human nuclear receptor DAX1; hit rate 0.99% among 340,000; HEK293 Gal4-DAX1 luciferase reporter, luminescence; inhibition, % at 6.75 µM;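 active means inhibition above the mean over all tested compounds plus 3 SD, cut at about 4.2% in these data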;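 further: 0% = DAX1-transfected cells with DMSO and 100% = empty-vector control cells with DMSO; inhibition shows as a rise in luminescence from relieved DAX1 repression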
Target sequence (P51843 207-470 limits assumed): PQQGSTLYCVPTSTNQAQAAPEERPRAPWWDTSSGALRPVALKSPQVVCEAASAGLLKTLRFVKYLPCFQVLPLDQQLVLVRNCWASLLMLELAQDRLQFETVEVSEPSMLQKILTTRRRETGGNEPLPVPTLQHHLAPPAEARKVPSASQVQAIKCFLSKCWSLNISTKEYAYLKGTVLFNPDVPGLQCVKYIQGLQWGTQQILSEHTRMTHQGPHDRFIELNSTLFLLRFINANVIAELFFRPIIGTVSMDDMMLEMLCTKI
hcDAF12 agonist: activators of H. contortus DAF-12 nuclear receptor. hit rate 1.4% among 370,000. AID 652067. HEK293 hcDAF-12 lit1-tk-luc reporter, luminescence; 0% DMSO, 100% Δ7-dafachronic acid. activation, % at 6.8 µM;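 active means activation above the mean of all tested compounds plus 3 SD, cut at about 5.5% in these data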;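 further: 100% = response to 3 µM Δ7-dafachronic acid high control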
An asterisk follows results filed as active; · = no result given. A selection: hits, their analogues and other compounds. The true share with any hit is near 4.1%.

SMILES	DAX1 inh-1	ssDAF12 agonist	hgDAF-12 ag	DAX1 inh-2	hcDAF12 agonist
CCCc1nc2ccc(C)cn2c1Cc1cccc(Cl)c1	1	1.6*	8	·	5.6*
CCn1cc([N+](=O)[O-])c(C(=O)Nc2nc3ccc(OC)cc3s2)n1	0	-1	1	1	1
COc1ccc(NC(=O)c2ccccc2NC(=O)CSc2ccc(C)cc2)cc1	1	-1	3	1	5.9*
Cc1ccc(-c2nc3ccc(Cl)cn3c2Cc2ccsc2)cc1	4.2*	0	13*	·	3
Fc1ccc(-c2nc3ccc(Cl)cn3c2Cc2ccccc2)cc1	1	-1	6	0	0
Clc1ccc2nc(-c3ccco3)c(Cc3ccsc3)n2c1	0	0	1	·	2
Cc1ccc(Cc2c(-c3ccccc3)nc3cc(C)ccn23)cc1	3	1.3*	11*	2	4
O=CNC(n1cnc2c(N3CCOCC3)ncnc21)C(Cl)(Cl)Cl (stereo unspecified)	0	0	-2	10.0*	-1
CCCc1ncc(C(O)(c2ccccc2)c2ccccc2)n1C	1	-1	0	-1	-1
CCCOc1ccc(-c2nnc(-c3ccncc3)o2)cc1	1	-1	11*	3	1
Cc1ccc(Cc2c(-c3cccc(Cl)c3)nc3ccc(C)cn23)cc1	2	0	10	·	1
CC1CCC/C(=C\Nc2ccc(O)cc2)C1=O (stereo unspecified)	1	-1	3	0	1
Cc1cccc(C)c1OCc1cc(C(=O)N2CCCC2c2nonc2C)no1 (stereo unspecified)	-1	-1	-1	-1	0
COc1cc(SC)ccc1C(=O)OCC(=O)NCC(C)C	1	-1	1	4.3*	0
CCc1nc2cc([N+](=O)[O-])c([N+](=O)[O-])cc2[nH]1	0	-2	-3	-2	-1
O=C(CNc1cccc(S(=O)(=O)N2CCCC2)c1)Nc1ccc(F)cc1F	-1	-1	-2	0	-1
CCOc1ccc(NC(=O)c2cc3ccccc3cc2O)cc1	0	1.2*	6	0	1
Cc1ccc2nc(NC(=O)c3ccco3)sc2c1	1	-2	-2	-4	3
Cc1ccc2nc(C(C)(C)C)c(Cc3ccsc3)n2c1	-1	0	-1	·	1
Fc1ccc(-c2nc3ccc(Cl)cn3c2Cc2ccsc2)cc1	1	-1	9	·	-1
CN(C)/C=C(\C#N)C(=O)Nc1ccc(F)c(Cl)c1	1	1.3*	3	4	1
CC1CC(C)CN(CCCNC(=O)c2ccc(CS(=O)(=O)Cc3cccc(Cl)c3)o2)C1 (stereo unspecified)	0	-1	-3	-1	-1
CCC(C)(C)C1CCc2c(sc(NC(=O)c3ccoc3C)c2C(N)=O)C1 (stereo unspecified)	0	-1	-3	0	-1
COc1ccc(NC(=O)c2ccc3ccccc3c2OC)cc1	0	-1	4	4.4*	0
Clc1ccc(-c2nc(-c3ccccn3)no2)cc1Cl	3.6*	0	12*	2	4
SMILES	DAX1 inh-1	ssDAF12 agonist	hgDAF-12 ag	DAX1 inh-2	hcDAF12 agonist
Cc1ccc2nc(-c3ccc(F)cc3)c(Cc3ccsc3)n2c1	2	1	10*	·	2
C/C(=N\NC(=O)c1cc(O)ccc1O)c1cccc(NC(=O)c2ccc(Cl)cc2)c1	3	-1	6	1	-1
Cc1ccnc(SCc2cn3c(C)cc(C)nc3n2)n1	0	-1	1	-1	-1
CN1Cc2c(N3CCOCC3)nc3sc(C#N)c(N)c3c2CC1(C)C	1	-1	-1	5.4*	3
CCCc1nc2c(C)cc(Br)cn2c1Cc1cccc(Cl)c1	1	1	1	·	5
COc1ccc(S(=O)(=O)N2CCCCC2)cc1NC(=O)c1[nH]c(C)c(C(C)=O)c1C	-1	0.9*	1	4.5*	6.2*
Cc1ccc2nc(-c3ccc(Cl)cc3)c(Cc3ccsc3)n2c1	3	1	13*	·	2
CN1CC(=O)N(CC(=O)N2N=C(c3ccc(Cl)cc3)CC2c2ccco2)C1=O (stereo unspecified)	0	-1	0	0	-1
